# Reference: the supplement of paper PMC13380429
# Unmarked numbers belong to inactive results.
# System: Vero E6 infected with SARS-CoV-2
# Experiment: inhibition of SARS-CoV-2 cytopathic effect; higher = more antiviral protection, active = above 15
# Conditions: 10000 nM; 48 h
row,Compound,inhibition of SARS-CoV-2 cytopathic effect [%]
1,CCN(C)C(=O)Oc1cccc([C@H](C)N(C)C)c1 [rivastigmine],-1.56
2,CCO[C@@H](Cc1ccc(OCCc2ccc(OS(C)(=O)=O)cc2)cc1)C(=O)O [tesaglitazar],1.52
3,O=C1C[C@@H](c2ccc(O)cc2)Oc2cc(O)ccc21,12
4,O=C1OCCN1/N=C/c1ccc([N+](=O)[O-])o1 [furazolidone],0.23
5,O=C1C=Cc2cc(Br)ccc2C1=O [bonaphthone],-2.53
6,CC(C)NNC(=O)c1ccncc1 [iproniazid],-1.76
7,CC1(C)S[C@@H]2[C@H](N3C(=O)[C@@H](c4ccccc4)NC3(C)C)C(=O)N2[C@H]1C(=O)O [hetacillin],2.77
8,CC(C)(C#N)c1cc(Cn2cncn2)cc(C(C)(C)C#N)c1 [anastrozole],-0.89
9,CC[C@@H](CO)NC(=O)[C@@H]1C=C2c3cccc4c3c(cn4C)C[C@H]2N(C)C1 [methysergide],0.92
10,Cc1ccc2c(c1CCC(=O)O)CC[C@@H](NS(=O)(=O)c1ccc(Cl)cc1)C2 [terutroban],0.09
11,OCC(CO)N[C@H]1C[C@](O)(CO)[C@@H](O)[C@H](O)[C@H]1O [voglibose],2.03
12,CN(C)CCCN1c2ccccc2Sc2ccccc21 [promazine],-0.38
13,CCCCOC(=O)c1ccc(N)cc1 [butamben],2.78
14,COc1ccc2cc([C@H](C)C(=O)O)ccc2c1 [naproxen],0.68
15,C[C@@H](O)[C@H]1C(=O)N2C(C(=O)O)=C([C@H]3CCCO3)S[C@H]12 [faropenem],1.61
16,Cn1cc(C2=C(c3cn(C4CCN(Cc5ccccn5)CC4)c4ccccc34)C(=O)NC2=O)c2ccccc21 [enzastaurin],3.94
17,Cc1c(S(=O)(=O)O)oc2c1C(=O)C(=O)c1c-2ccc2c1CCCC2(C)C [sodium-tanshinone-II-A-sulfonate],-10.1
18,CCOC(=O)CCNc1cc(N2CCc3ccccc3CC2)nc(-c2ccccn2)n1,-0.53

row,Compound,inhibition of SARS-CoV-2 cytopathic effect [%]
1,Cc1[nH]c2ccc(O)cc2c1CCN [2-methyl-5-hydroxytryptamine],-2.37
2,Cn1cc(-c2ccc(F)c(C(F)(F)F)c2)nc1C1CCN(c2ncnc3[nH]ncc23)CC1,-3.92
3,CC(C)/N=c1\cc2n(-c3ccc(Cl)cc3)c3ccccc3nc-2cc1Nc1ccc(Cl)cc1 [clofazimine],-0.63
4,CCCCNc1c(C(=O)OCC)c(C)nc2c1cnn2CC [tracazolate],-1.99
5,CCOc1ccccc1OC(c1ccccc1)C1CNCCO1 (stereo not given) [reboxetine],-1.59
6,O[C@@H]1CO[C@H]2[C@@H]1OC[C@@H]2O [isosorbide],3.05
7,CC(=O)NC1CCSC1=O (stereo not given) [citiolone],2.58
8,CS(=O)(=O)c1ccc(-c2cc(Br)sc2-c2ccc(F)cc2)cc1,-5.5
9,CCCN1CCN(c2ccc(C(=O)NC3(C(=O)NCC#N)CCCCC3)cc2)CC1 [balicatib],10.8
10,CC(C)(O)CS(=O)(=O)Nc1ccc2c(c1)CCN(C(=O)COc1cccnc1)C2 [Nampt-IN-1],-25.6
11,COC(=O)N[C@H](C(=O)N1CCC[C@H]1c1ncc(-c2ccc(-c3ccc(-c4cnc([C@@H]5CCCN5C(=O)[C@@H](NC(=O)OC)C(C)C)[nH]4)cc3)cc2)[nH]1)C(C)C [daclatasvir],-0.59
12,CCCC(C)C1(CC)C(=O)NC(=S)NC1=O (stereo not given) [thiopental],0.45
13,CC(C)n1cnc2c(C(=O)N[C@H]3CN4CCC3CC4)cc(Cl)cc21,-4.61
14,N#CC(c1ccnc(OCc2ccc(CN3CCOCC3)cc2)n1)c1nc2ccccc2s1 (stereo not given),6.87
15,N=C(NCCC[C@H](N)C(=O)O)N[N+](=O)[O-] [NG-nitro-arginine],-0.46
16,COc1ccc(CCO[C@@H]2CCCC[C@H]2N2CC[C@@H](O)C2)cc1OC [vernakalant],-1.63
17,CCN(CC)CCNC(=O)c1ccccc1I,2.51
